According to publication PMC5540273 (PLoS ONE, 2017):
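Also: KINOMEscan kinase panel screen.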

The compounds below were run on WEE2. Settings: concentration: 1 μM, replicates: in singlicate; n = 1.
For `Cc1ccc(NC(=O)c2ccc(Cl)cc2)cc1-c1ccc(C(=O)Nc2ccncc2)cc1` [GSK1398467], the “%Inh” value was 8%.
With `O=C(Nc1n[nH]c2nc(-c3cccs3)c(Br)cc12)C1CCCC1` [SB-743341] the “%Inh” value was 22%.
`COc1ccc2cc(-c3nc(-c4ccccc4C(C)C)[nH]c3-c3ccncc3)ccc2c1` [SB-660566] was tested, and the “%Inh” value was 15%.
With `COc1cc2ncnc(Nc3cccc(Br)c3)c2cc1OC.Cl` [GI230329] the “%Inh” value was 6%.
In the case of `O=c1cc(N2CCOCC2)nc2n(Cc3cccc(Cl)c3Cl)c3ccccc3n12` [GSK2299009], the “%Inh” value is reported as 17%.
In the case of `CC(=O)c1c(C)c2cnc(Nc3ccn(C)n3)nc2n(C2CCCC2)c1=O`, the “%Inh” value is reported as 0%.
`CN1c2ccc(-c3ccc(C(N)=O)cc3)cc2-c2[nH]ncc2S1(=O)=O` was tested, and the “%Inh” value was 0%.
`COc1ccc(Nc2nccc(NCCNC(=O)Nc3cc(C)ccc3C)n2)cc1` [GSK1379899] was tested, and the “%Inh” value was 0%.
In the case of `Nc1cccc(-c2ccc3c(N)n[nH]c3c2)n1` [GSK2192730], the “%Inh” value is reported as 0%.
For `CNc1nc(-c2ccc3c(N)n[nH]c3c2)cc(N2C[C@@H](C(=O)Nc3ccccc3)CC[C@H]2C)n1` [GSK2298859], the “%Inh” value was 0%.
For `Cc1ccc(NC(=O)Nc2ccccc2F)cc1-c1ccc(C(=O)Nc2ccncc2)cc1` [GSK1398477], the “%Inh” value was 12%.
With `c1ccc(-c2ccnc3[nH]ccc23)cc1` [SB-693578] the “%Inh” value was 23%.
`O=C(Nc1n[nH]c2nc(-c3cccs3)c(Br)cc12)C1CC1` [SB-735297] was tested, and the “%Inh” value was 0%.
`Cn1cncc1C(=O)NC1CCN(c2ccnc(Nc3ccc(F)cc3)n2)C1` (centres unmarked) [GSK1379717] was tested, and the “%Inh” value was 0%.
With `COc1ccc(Nc2nccc(N3CCC(NC(=O)C(C)c4ccc(Cl)cc4)CC3)n2)cc1` (centres unmarked) [GSK1379812] the “%Inh” value was 0%.
`CCc1ccc(-c2ccc3c(c2)-c2n[nH]cc2S(=O)(=O)N3C)cc1` was tested, and the “%Inh” value was 0%.
For `CS(=O)(=O)CCNCc1nc(-c2ccc3ncnc(Nc4ccc(OCc5ccccc5)c(Cl)c4)c3c2)cs1.Cl` [GW582764], the “%Inh” value was 16%.
With `Cc1ccc(NC(=O)Nc2ccc(Cl)c(C(F)(F)F)c2)cc1-c1ccc(C(=O)Nc2ccncc2)cc1` [GSK1398470] the “%Inh” value was 10%.
`Fc1ccc(-c2nn3cccc(F)c3c2-c2ccncc2)cc1` [GW475620] was tested, and the “%Inh” value was 5%.
For `CNc1nc(-c2ccc3c(N)n[nH]c3c2)cc(N2C[C@@H](C(=O)NC3CCCCC3)OC[C@H]2C)n1` [GSK2375584], the “%Inh” value was 3%.
For `Cn1cncc1-c1cc2c(Nc3ccc(OCc4ccccc4)cc3)ncnc2cn1` [GW281179], the “%Inh” value was 0%.
For `Fc1ccc(-c2nc[nH]c2-c2ccncc2)cc1` [SB-217360], the “%Inh” value was 0%.
In the case of `COc1cccc(C2=C(Nc3cc(Cl)c(O)c(Cl)c3)C(=O)NC2=O)c1` [SB-390767], the “%Inh” value is reported as 0%.
